# In PubChem BioAssay AID588335 (The Scripps Research Institute Molecular Screening Center, 2011):
# About 4,500 (1.2%) of roughly 360,000 compounds were called active. Rule as the data show it: active = inhibition above about 30%; inactive = the rest. Shown is part of a subset that was picked to be rich in actives.
# Experiment: inhibition of GDH and TPI enzymes – biochemical, absorbance, full deck, artefact control for M. tuberculosis FBA inhibitor project, primary screen (AID 588335);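 also: 0% = DMSO wells and 100% = wells lacking the enzyme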
# Conditions: GDH-TPI coupled enzyme counterscreen, NADH absorbance; at 4.8 µM; stronger effect = higher value
row,Structure (SMILES),inhibition
1,CC1(C)CC(=O)c2sc(N)nc2C1,20.2% (inactive)
2,CCc1nc2cccnc2n1-c1ccc(C(=O)O)cc1,0.86% (inactive)
3,COc1ccc2c(c1)CCc1cn3ncc(C#N)c3nc1-2,2.17% (inactive)
4,O=C(Nc1ccc(Br)c2cccnc12)c1ccc(Cn2cc([N+](=O)[O-])cn2)o1,4.69% (inactive)
5,C/C(=N\NC(=O)c1ccc(NS(=O)(=O)c2cccs2)cc1)c1ccc2ccccc2c1,32.1% (active)
6,Cc1ccc(/C=N/NC(=O)Cn2ccc(C(F)(F)F)n2)o1,7.37% (inactive)
7,CSCC[C@H](NC(=O)OC(C)(C)C)C(=O)N/N=C/c1cc2ccc(C)cc2nc1Cl,14.8% (inactive)
8,O=C(O)c1ccc(NN=CC2=C(N3CCOCC3)/C(=C/c3ccccc3)CC2)cc1,22.9% (inactive)
9,CCOc1ccc(NC(=O)CSc2nc3ccccc3c(=O)n2Cc2cccs2)cc1,6.55% (inactive)
10,COc1ccc2[nH]c3c(c2c1)CCN1C(=O)C(CC(=O)NCc2cccc(C(F)(F)F)c2)C[C@H](C(=O)N2CCOCC2)[C@@]31C (stereo partly drawn),-0.94% (inactive)
11,COC(=O)C(C(=O)Nc1cccc(C)n1)C1CCCCCC1 (stereo not drawn),14.9% (inactive)
12,COC(=O)C(c1ccccc1)N1CCCCCC1 (stereo not drawn),-4.27% (inactive)
13,COc1ccccc1/C=C/C(=O)NC(=S)N1CCOCC1,18.2% (inactive)
14,O=c1oc2c(CN3CCCCC3)c(O)ccc2c2c1CCCCC2,30.6% (active)
15,Cc1[nH]c2ccccc2c1/C=C(/C#N)C(=O)NC(C)C,6.92% (inactive)
16,CC(C)(C)c1ccc(S(=O)(=O)NC(=O)C2(C)CCN2C(=O)CC2CC2)cc1 (stereo not drawn),0.89% (inactive)
17,CC1(C)C[C@H]2C3=CCC4[C@@]5(C)CC[C@H](O)[C@](C)(CO)C5CC[C@@]4(C)[C@]3(C)C[C@@H](O)[C@@]2(CO)[C@@H](O)[C@@H]1O (stereo partly drawn),8.82% (inactive)
18,O=C1NC(=O)C(CCc2ccccc2)(c2ccccc2)N1 (stereo not drawn),2.63% (inactive)
19,O=C(CSc1nc(-c2ccco2)cc(C(F)(F)F)n1)N1CCc2ccccc2C1,10.9% (inactive)
20,C[C@H]1Cn2cnc(C(=O)N[C@@H](Cc3c[nH]c4ccccc34)C(=O)OC(C)(C)C)c2C(=O)N1,7.22% (inactive)

row,Structure (SMILES),inhibition
1,Cc1cc(=O)oc2cc(NC(=O)C3CC(=O)N(Cc4ccccc4)C3)ccc12 (stereo not drawn),19.6% (inactive)
2,Cc1ccc(OCC(=O)NCCCNC(=O)c2cccnc2)cc1C,-5.28% (inactive)
3,O=C(Oc1cccc(NC2=NS(=O)(=O)c3ccccc32)c1)c1ccncc1,0.95% (inactive)
4,CC1=NNC(=O)C1CCC(=O)N/N=C\c1cccc(Cl)c1 (stereo not drawn),-3.82% (inactive)
5,Cc1cc(OC(=O)c2ccccc2)c([N+](=O)[O-])c(=O)[nH]1,3.89% (inactive)
6,Cn1c2ccccc2c2cc(/C=C(\NC(=O)c3ccccc3)C(=O)NCC(=O)O)ccc21,35.1% (active)
7,CC1(c2ccc(Cl)cc2Cl)NC(=O)N(CC(=O)Nc2cccnc2Cl)C1=O (stereo not drawn),0% (inactive)
8,CCNC(=O)c1ccc(OCC(=O)Nc2ccc(F)cc2)c(OC)c1,0.63% (inactive)
9,COc1ccccc1CN1CCN(C(=O)Cc2ccccc2)CC1,6.8% (inactive)
10,Cc1ccc(C)c(-n2ccnc2SCC(N)=O)c1,-8.54% (inactive)
11,CC1CCN(C(=O)COC(=O)c2cc(=O)[nH]c3ccccc23)CC1,13.7% (inactive)
12,O=C(N/N=C/c1ccco1)c1ccc(C(=O)N/N=C/c2ccco2)o1,47.5% (active)
13,COc1ccccc1C(=O)N/C(=C/c1ccco1)C(=O)Nc1ccc(C(=O)O)cc1,1.49% (inactive)
14,CN1CCN(C(=O)c2ccc(-c3ccc(Br)cc3)o2)CC1,3.5% (inactive)
15,CCCCn1c(N)c(N2CCOCC2)c(=O)n(CC(=O)NCCc2ccccc2)c1=O,8.07% (inactive)
16,CCOC(=O)C(C)n1cnc2c(nnn2-c2cccc(OC)c2)c1=O (stereo not drawn),-6.44% (inactive)
17,CCSC(C)CC1C/C(=N/O)c2c(C)noc2C1 (stereo not drawn),-6.62% (inactive)
18,O=c1c2ccccc2nc2n1C(CSCc1cccc(C(F)(F)F)c1)CS2 (stereo not drawn),32.9% (active)
19,Cc1ccc2nc(Nc3ncc4c(n3)CC(C)(C)CC4=O)nc(C)c2c1,1.22% (inactive)
20,O=C(c1ccco1)N1CCN(Cc2cccc(C(F)(F)F)c2)CC1,-0.77% (inactive)

row,Structure (SMILES),inhibition
1,Cc1ccc(-c2cc(C(=O)N/N=C/C=C/c3ccco3)c3ccccc3n2)cc1C,52.1% (active)
2,O=C(NCc1ccccc1Cl)C1CCC(CNc2c(N3CCCCC3)c(=O)c2=O)CC1 (stereo not drawn),4.69% (inactive)
3,CCNC(=S)N(CCN(CC)CC)Cc1cc2cc3c(cc2[nH]c1=O)OCO3,40.6% (active)
4,Cc1ccc(-c2nnc(-n3nnc4ccccc43)c3ccccc23)cc1,6.42% (inactive)
5,N#CCCCn1c(O)c(N=NC(=O)C(O)c2ccccc2)c2ccccc21 (stereo not drawn),42% (active)
6,CSc1ncccc1C(=O)Nc1nc2ccc(F)cc2s1,8.2% (inactive)
7,CCCCNC(=O)CSc1nc2n[nH]c(C)c2c(=N)n1-c1cccc(Cl)c1C,33.5% (active)
8,COC(=O)c1cccc(NC(=O)CSc2nc(C)cc(=O)[nH]2)c1,-11.5% (inactive)
9,Cc1ccc(C(=O)N/C(=C\c2cn(S(=O)(=O)N(C)C)c3ccccc23)C(=O)N2CCCC2)cc1,-3.45% (inactive)
10,CCCCN(C(=O)C(CCSC)N1C(=O)c2ccccc2C1=O)c1c(N)n(CCC)c(=O)[nH]c1=O (stereo not drawn),6.94% (inactive)
11,CC1C(=O)Nc2ccccc2N1C(=O)c1c(F)cccc1F (stereo not drawn),-1.38% (inactive)
12,CC(C)c1cc(C(=O)N/N=C/C(Br)=C/c2ccccc2)n[nH]1,36.9% (active)
13,COc1ccc(CCNC(=S)N2CCN(S(=O)(=O)c3ccc(F)cc3)CC2)cc1,1.03% (inactive)
14,CSc1nc2ccccc2cc1/C=C(\C#N)c1ccc(Cl)cc1Cl,12.3% (inactive)
15,CCOCCCNC(=O)C(NC(=O)c1ccc(=O)[nH]c1)c1ccc(Cl)cc1 (stereo not drawn),14.7% (inactive)
16,CCCn1c(C(=O)c2ccccc2OC)nc2ccccc21,8.57% (inactive)
17,O=C(N/C(=C\c1ccc([N+](=O)[O-])cc1)C(=O)N1CCOCC1)c1cccc(Br)c1,28.7% (inactive)
18,O=C(N/N=C/c1cc([N+](=O)[O-])ccc1O)/C(=C\c1cccs1)NC(=O)c1ccccc1,15.7% (inactive)
